The results in this text go back to PubChem BioAssay (NCATS).

The structures appear in SMILES notation. Several values for one entry are separate records, joined by “and”; a condition that tells them apart may be missing. Equal values may be shown once. Records with an inconclusive call do not appear. Where a structure was tested more than once in an assay, its records may differ in their call. Activity calls are given as the source filed them. Unless noted, calls follow the shape of the dose curve; as a rule, active = well fitted curve in the direction sought with a large enough effect; inconclusive = small, poorly fitted or top-dose-only effect, or another doubt; inactive = no such curve, though single readings can be large; an effect the other way counts as inactive or inconclusive.

A short description of experiment [1]: Cellular Toxicity (caspase-3) NIH 3T3 (AID 666). In a few lines: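 Activity: caspase-3/7 induction, NIH 3T3 cells, 16 hr treatment at 37°C, luminescent Caspase-Glo detection; AC50 via Hill equation.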
Experiment [2] can be described thus: Cellular Toxicity (caspase-3) Renal Proximal Tubule (AID 667).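 Also: cells exposed to compound for 16 hours at 37 °C before detection.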 In a few lines:
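Caspase-Glo 3/7 read-out, rat primary kidney proximal tubule cells. Compound exposure 16 h, 37 °C; detection after 1 h at RT. Activity scaled to DMSO and 10 uM staurosporine.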

The target in experiment [3] is Cytochrome P450 3A4 (Homo sapiens) (UniProt P08684). Description: qHTS Assay for Inhibitors and Substrates of Cytochrome P450 3A4 (AID 884). Also: nearly all actives have a fitted effect of over 50% in size. Also: potency is read from the fitted curve at half-maximal effect. In a few lines: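 Luminescent readout of luciferin produced by CYP3A4 (20 nM) dealkylation of Luciferin-PPXE, 25 uM (its KM). NADPH-driven reaction ran 60 min at RT after 10 min compound preincubation; data scaled to 57 uM ketoconazole as 100% inhibition.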
Background: Quantitative high-throughput screening tests each substance at several concentrations.

Experiment [4] can be described thus: Cell Viability - LYMP2-001 (AID 921).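 Also: series mostly up to about 92 µM; cells exposed to compound for 24 h at 37 °C; nearly all actives have a fitted effect of over 70% in size.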 In a few lines:
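A lymphoblastoid cell line of human origin was treated with library compounds across a concentration series for 24 hours, and viable cell number was estimated from ATP-driven luciferase light output. Hill modeling gave AC50.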

Experiment [5] is described as follows: MultiTox-Fluor Cytotoxicity Assay - LYMP1-001 - Dead Cells (AID 946). In a few lines:
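AC50 from Hill fit of concentration-response; data normalized to DMSO (basal) and 15 uM tetraoctylammonium bromide (100%). LYMP1-001 lymphoblastoid cells, 2500/well, 16 hr compound at 37 C; dead-cell protease fluorescence, Ex/Em 485/520.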

The nature of experiment [6]: Cell Viability - LYMP1-002 - Assay at 16 hr (AID 948). In a few lines: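 In this qHTS, lymphoblastoid LYMP1-002 cells (human) receive compounds for 16 hr at 37 C. Viability is taken from CellTiter-Glo ATP luminescence, and AC50 derives from standard Hill fits.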
For experiment [7], the target named is Cytochrome P450 2D6 (Homo sapiens) (UniProt P10635). Description: qHTS Assay for Inhibitors and Substrates of Cytochrome P450 2D6 (AID 891). Also: nearly all actives have a fitted effect of over 60% in size. Also: potency is read from the fitted curve at half-maximal effect. In a few lines:
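Luminescent read-out of luciferin formed by 5 nM human CYP2D6 demethylating 30 uM Luciferin-ME EGE (Km level) over 60 min at room temperature after NADPH regeneration addition. Data normalized to full inhibition by 1.43 uM quinidine.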

Experiment [8] addresses Cytochrome P450 2C9 (Homo sapiens) (UniProt P11712). Description: qHTS Assay for Inhibitors and Substrates of Cytochrome P450 2C9 (AID 883). Also: nearly all actives have a fitted effect of over 60% in size. Also: potency is read from the fitted curve at half-maximal effect. In a few lines:
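Signal: luciferase luminescence reporting luciferin produced by CYP2C9. Conditions: 10nM enzyme, Luciferin-H 100uM at KM, 25mM KPO4, 37C, 60 min NADPH-driven reaction. Reference: 57uM sulphaphenazole as 100% inhibition.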

Experiment [9] addresses Cytochrome P450 2C19 (Homo sapiens) (UniProt P33261). Description: qHTS Assay for Inhibitors and Substrates of Cytochrome P450 2C19 (AID 899). Also: nearly all actives have a fitted effect of over 60% in size. Also: potency is read from the fitted curve at half-maximal effect. In a few lines: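 Signal comes from luciferase acting on luciferin released by CYP2C19-mediated hydroxylation of Luciferin-H EGE, 10uM (KM). Assay mix: 5nM enzyme, 50mM KPO4; 60 min at 37C with NADPH regeneration. Data normalized against 57uM ketoconazole.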

Experiment [10] in a line: Confirmation and Secondary Assay for Modulators of Hemoglobin Beta Chain Splicing at IVS2 654 locus (AID 910).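 Also: HeLa cells stably carrying EGFP split by mutant beta-globin IVS2-654 intron.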 In a few lines:
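HeLa cells stably expressing EGFP interrupted by β-globin IVS2-654 intron, seeded overnight in Opti-MEM/2% FCS, then treated 2 days at 37 °C. Restored splicing read as total peak GFP intensity per well by laser scanning cytometry (488 nm excitation, 500–520 nm emission); 500 nM antisense PNA as control.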

Experiment [11] is described as follows: Confirmation and Secondary Assay for Modulators of Hemoglobin Beta Chain Splicing at IVS2 705 locus (AID 930).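 Also: HeLa cells stably expressing the EGFP-705 splicing reporter; GFP fluorescence per well restored by corrected splicing of the IVS2-705 intron in EGFP; series mostly up to about 46 µM.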 In a few lines: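 Per-well GFP, captured at 1 x 8 µm resolution with 488 nm excitation, served as the read-out for HeLa EGFP-705 cells incubated 2 days with test compound versus DMSO.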
The target of experiment [12] is Guanine nucleotide-binding protein G(i) subunit alpha-1 (Homo sapiens) (UniProt P63096). Description: qHTS Assay for Inhibitors of RGS12 GoLoco Motif Activity (Green Fluorophore) (AID 879).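 Also: negative values mean loss of peptide binding seen as reduced polarization.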 In a few lines: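 A drop in FITC polarization marked displacement of the FITC-tagged RGS12 GoLoco peptide (10 nM) from Gαi1 (50 nM). Compounds were incubated 10 min at room temperature in Tris pH 7.5 buffer containing 150 mM NaCl, 0.1 mM GDP and 0.05% NP40; unlabeled peptide titration served as control.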

The nature of experiment [13]: qHTS Assay for Identification of Small Molecule Antagonists for NFkB Signaling Pathway (AID 895; active = well fitted inhibition curve with a large enough effect in the signal ratio, with a control signal flat, not every such curve was filed as active; the % refers to the signal ratio). In a few lines:
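ME-180 NFkB-bla cells (beta-lactamase under NFkB response element), plated overnight, treated with compound then 10 pM TNF alpha (about EC50) for 5 hrs at 37 C. LiveBLAzer FRET read at 460/530 nm emission, 405 nm excitation.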

Experiment [14] is described as follows: qHTS Assay for Identification of Small Molecule Agonists for Thrombopoietin (TPO) Signaling Pathway (AID 917). In a few lines: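 Human TPO receptor–transfected Ba/F3 cells (murine, IL-3-dependent) in IL-3-deficient medium; compounds plus TPO at EC50, 26 pM final; 24 hrs, 37 C; GpIIb-luciferase luminescence after 10 min RT detection.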
For experiment [15], the target named is Muscarinic acetylcholine receptor M1 (Rattus norvegicus) (UniProt P08482). Description: qHTS Assay for Antagonists of Acetylcholine Muscarinic M1 Receptor: Measurement of IP-One Response (AID 944). Also: nearly all actives have a fitted effect of over 75% in size. Also: potency is read from the fitted curve at half-maximal effect. In a few lines:
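Antagonism was measured as loss of carbachol-driven (EC80) IP1 accumulation in CHO cells carrying rat M1, using a homogeneous IP-One TR-FRET kit read at 620 and 665 nm.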

Experiment [16] concerns the target Pyruvate kinase (Leishmania mexicana) (UniProt Q27686). Description: qHTS Validation Assay for Inhibitors of Leishmania Mexicana Pyruvate Kinase (AID 945). In a few lines: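 An endpoint luciferase assay: 0.2 nM LmPYK E451W turns over 0.5 mM PEP with 0.1 mM ADP for 1 h at room temperature, pH 7.2, before PKLight addition. Values are normalized to DMSO-only wells.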

For experiment [17], the target named is Pyruvate kinase PKM (Homo sapiens) (UniProt P14618). Description: qHTS Assay for Activators of Human Muscle Pyruvate Kinase (AID 954; active = well fitted curve in the direction sought with a large enough effect, not every such curve was filed as active). In a few lines: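 A coupled luminescent readout tracked ATP made from ADP by purified PKM2. Final conditions included 0.1 nM enzyme, PEP and ADP at 0.5 and 0.1 mM, pH 7.2 imidazole buffer with BSA, and a one-hour room-temperature reaction.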

Experiment [18] has as its target Cytochrome P450 3A4 (Homo sapiens) (UniProt P08684). Description: qHTS Assay for Activators of Cytochrome P450 3A4 (AID 885). Also: nearly all actives have a fitted effect of over 65% in size. Also: potency is read from the fitted curve at half-maximal effect. In a few lines: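 CYP3A4 activity: Luciferin-PPXE O-dealkylation, 25uM substrate, 200mM KPO4, RT throughout. Read-out is luciferase luminescence; higher values reflect activation.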
Experiment [19] is described as follows: qHTS Assay for Identification of Small Molecule Antagonists for Thrombopoietin (TPO) Signaling Pathway (AID 918). Also: potency is read from the fitted curve at half-maximal effect; nearly all actives have a fitted effect of over 60% in size. The conditions noted are these: TPO-dependent cell signaling reporter, antagonist mode. In a few lines: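 Antagonist mode at EC50 TPO (26 pM) in IL-3-free medium; murine Ba/F3 cells with human TPO receptor and GPIIb-promoter luciferase, 24 hrs at 37 C before luminescent detection.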

Experiment [20] addresses Muscarinic acetylcholine receptor M1 (Rattus norvegicus) (UniProt P08482). Description: qHTS Assay for Antagonists of Acetylcholine Muscarinic M1 Receptor: Kinetic Measurement of Intracellular Calcium Response (AID 943). Also: nearly all actives have a fitted effect of over 75% in size. Also: potency is read from the fitted curve at half-maximal effect. In a few lines:
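Quantitative HTS in CHO-M1 (rat receptor) cells: 10 min compound exposure ahead of 100 nM carbachol, Fluo-4 fluorescence followed 4 min, value expressed as peak-to-basal ratio.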

Sequence of Cytochrome P450 2D6 (Homo sapiens) (P10635 whole entry, looked up): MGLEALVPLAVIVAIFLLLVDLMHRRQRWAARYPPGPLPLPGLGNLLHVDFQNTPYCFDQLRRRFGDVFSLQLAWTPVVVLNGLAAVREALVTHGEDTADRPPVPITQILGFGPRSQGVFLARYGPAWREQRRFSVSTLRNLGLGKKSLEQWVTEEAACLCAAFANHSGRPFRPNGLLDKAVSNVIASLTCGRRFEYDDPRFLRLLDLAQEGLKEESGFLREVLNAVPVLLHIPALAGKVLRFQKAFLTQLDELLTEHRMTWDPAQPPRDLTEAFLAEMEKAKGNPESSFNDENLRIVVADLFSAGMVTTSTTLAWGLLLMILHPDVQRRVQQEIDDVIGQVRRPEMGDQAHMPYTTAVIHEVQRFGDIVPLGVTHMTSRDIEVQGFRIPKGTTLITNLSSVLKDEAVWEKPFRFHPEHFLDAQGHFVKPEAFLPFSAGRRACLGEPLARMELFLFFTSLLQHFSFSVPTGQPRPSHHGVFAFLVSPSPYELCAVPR
Sequence of Cytochrome P450 3A4 (Homo sapiens) (P08684 whole entry, looked up): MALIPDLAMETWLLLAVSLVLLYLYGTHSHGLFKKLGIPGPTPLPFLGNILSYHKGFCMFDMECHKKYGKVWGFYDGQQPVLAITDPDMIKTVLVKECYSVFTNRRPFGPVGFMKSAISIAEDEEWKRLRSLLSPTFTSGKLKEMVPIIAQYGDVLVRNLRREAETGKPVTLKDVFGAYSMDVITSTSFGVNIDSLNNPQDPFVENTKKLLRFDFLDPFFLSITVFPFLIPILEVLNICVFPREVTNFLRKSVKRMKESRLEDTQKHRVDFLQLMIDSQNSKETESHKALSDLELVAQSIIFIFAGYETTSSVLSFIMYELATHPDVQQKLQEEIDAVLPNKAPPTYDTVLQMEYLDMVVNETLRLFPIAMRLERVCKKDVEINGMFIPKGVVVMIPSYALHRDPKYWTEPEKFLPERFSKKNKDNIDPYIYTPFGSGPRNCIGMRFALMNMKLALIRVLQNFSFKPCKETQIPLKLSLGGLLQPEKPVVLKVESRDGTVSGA
Sequence of Cytochrome P450 2C19 (Homo sapiens) (P33261 whole entry, looked up): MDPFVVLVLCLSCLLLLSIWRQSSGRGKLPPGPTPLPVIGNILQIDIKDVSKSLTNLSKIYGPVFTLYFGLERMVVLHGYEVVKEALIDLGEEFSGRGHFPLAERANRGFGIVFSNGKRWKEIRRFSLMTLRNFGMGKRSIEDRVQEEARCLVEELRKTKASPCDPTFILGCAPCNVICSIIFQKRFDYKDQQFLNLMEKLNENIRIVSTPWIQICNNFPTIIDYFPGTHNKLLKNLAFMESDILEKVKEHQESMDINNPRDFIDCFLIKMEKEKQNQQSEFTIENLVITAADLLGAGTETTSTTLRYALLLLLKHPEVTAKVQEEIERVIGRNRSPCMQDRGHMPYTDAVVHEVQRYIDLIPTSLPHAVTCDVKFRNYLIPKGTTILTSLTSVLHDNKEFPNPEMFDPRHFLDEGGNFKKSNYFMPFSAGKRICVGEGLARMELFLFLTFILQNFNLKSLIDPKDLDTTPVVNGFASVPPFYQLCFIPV
Sequence of Pyruvate kinase (Leishmania mexicana) (Q27686 2-499 E452W): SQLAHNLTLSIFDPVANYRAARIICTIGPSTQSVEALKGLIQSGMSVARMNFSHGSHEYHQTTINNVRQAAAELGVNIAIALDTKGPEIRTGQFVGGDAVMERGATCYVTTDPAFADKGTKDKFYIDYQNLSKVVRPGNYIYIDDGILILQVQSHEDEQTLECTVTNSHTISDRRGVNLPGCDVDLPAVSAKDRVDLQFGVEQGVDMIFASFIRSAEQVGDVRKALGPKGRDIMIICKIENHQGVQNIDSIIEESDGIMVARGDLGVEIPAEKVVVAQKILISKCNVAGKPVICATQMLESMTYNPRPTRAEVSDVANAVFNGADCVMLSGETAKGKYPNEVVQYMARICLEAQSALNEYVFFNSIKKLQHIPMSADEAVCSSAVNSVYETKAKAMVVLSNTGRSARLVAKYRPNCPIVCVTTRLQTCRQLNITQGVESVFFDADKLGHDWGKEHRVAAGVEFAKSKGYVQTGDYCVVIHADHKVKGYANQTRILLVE
Sequence of Cytochrome P450 2C9 (Homo sapiens) (P11712 whole entry, looked up): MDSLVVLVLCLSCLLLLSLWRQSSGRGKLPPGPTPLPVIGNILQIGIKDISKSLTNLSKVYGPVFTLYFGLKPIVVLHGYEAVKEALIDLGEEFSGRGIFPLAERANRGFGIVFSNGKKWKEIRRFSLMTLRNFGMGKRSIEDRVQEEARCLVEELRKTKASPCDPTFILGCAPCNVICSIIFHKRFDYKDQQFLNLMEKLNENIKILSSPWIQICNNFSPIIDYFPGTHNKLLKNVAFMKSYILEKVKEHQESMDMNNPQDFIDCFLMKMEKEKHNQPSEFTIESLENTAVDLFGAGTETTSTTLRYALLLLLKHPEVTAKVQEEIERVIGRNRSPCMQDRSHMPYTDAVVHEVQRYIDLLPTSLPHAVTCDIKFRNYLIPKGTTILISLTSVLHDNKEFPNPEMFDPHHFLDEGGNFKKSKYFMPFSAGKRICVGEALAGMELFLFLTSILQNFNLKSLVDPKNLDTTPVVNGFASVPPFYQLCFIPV
Sequence of Guanine nucleotide-binding protein G(i) subunit alpha-1 (Homo sapiens) (P63096 whole entry, looked up): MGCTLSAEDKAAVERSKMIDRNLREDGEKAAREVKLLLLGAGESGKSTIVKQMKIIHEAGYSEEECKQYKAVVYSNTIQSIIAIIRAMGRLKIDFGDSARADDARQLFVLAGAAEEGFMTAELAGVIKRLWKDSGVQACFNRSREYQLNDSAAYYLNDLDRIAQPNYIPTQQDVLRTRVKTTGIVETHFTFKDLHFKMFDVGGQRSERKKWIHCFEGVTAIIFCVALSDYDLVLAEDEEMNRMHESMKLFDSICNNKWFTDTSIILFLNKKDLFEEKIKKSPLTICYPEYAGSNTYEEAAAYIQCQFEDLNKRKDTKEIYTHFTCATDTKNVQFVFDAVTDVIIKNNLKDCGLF
Sequence of Pyruvate kinase PKM (Homo sapiens) (P14618 whole entry, looked up): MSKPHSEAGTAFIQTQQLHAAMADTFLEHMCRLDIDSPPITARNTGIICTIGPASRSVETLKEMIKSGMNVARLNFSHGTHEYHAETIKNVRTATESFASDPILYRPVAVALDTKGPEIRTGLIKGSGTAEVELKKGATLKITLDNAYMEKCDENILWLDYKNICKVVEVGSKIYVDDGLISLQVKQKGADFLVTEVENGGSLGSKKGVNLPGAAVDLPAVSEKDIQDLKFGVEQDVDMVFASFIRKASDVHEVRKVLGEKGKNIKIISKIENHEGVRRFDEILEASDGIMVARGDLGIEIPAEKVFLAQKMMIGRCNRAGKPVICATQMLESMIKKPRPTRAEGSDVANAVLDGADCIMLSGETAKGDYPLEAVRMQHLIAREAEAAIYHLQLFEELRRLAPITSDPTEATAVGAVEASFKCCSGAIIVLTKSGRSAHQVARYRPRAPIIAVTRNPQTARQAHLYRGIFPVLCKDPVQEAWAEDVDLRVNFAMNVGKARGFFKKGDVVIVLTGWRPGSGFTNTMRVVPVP
Sequence of Muscarinic acetylcholine receptor M1 (Rattus norvegicus) (P08482 whole entry, looked up): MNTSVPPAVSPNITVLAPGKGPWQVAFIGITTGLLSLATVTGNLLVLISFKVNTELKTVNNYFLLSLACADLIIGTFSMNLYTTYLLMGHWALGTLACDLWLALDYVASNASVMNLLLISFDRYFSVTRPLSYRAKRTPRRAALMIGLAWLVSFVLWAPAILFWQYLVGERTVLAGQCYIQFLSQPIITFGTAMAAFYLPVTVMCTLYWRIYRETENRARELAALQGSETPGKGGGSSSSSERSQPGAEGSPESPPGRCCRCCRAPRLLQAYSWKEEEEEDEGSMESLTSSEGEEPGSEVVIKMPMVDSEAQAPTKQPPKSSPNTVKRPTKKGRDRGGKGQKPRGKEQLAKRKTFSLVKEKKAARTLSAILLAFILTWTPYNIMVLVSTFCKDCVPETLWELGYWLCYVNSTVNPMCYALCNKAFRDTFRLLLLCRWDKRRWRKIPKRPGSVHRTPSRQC

With `Oc1ccccc1`, the Potency result in experiment [1], in [3], in experiment [4], in experiment [5] and in experiment [6] was “inactive” throughout. Also, in [2], the molecule was called inactive.
Regarding `Brc1ccccc1-c1ccccc1`, the Potency entry in [1], in [3], in experiment [4], in experiment [5] and in [6] was “inactive” in each case. The call in [2] was inactive.
As to `CCCCC(CC)COC(=O)c1ccccc1C(=O)O` (stereo not drawn), the Potency result in experiment [1], in experiment [3], in experiment [4], in [5] and in [6] was “inactive” in each case. The molecule was classed as inactive in experiment [2].
On to `OC(CCCN1CCCCC1)(c1ccccc1)c1ccccc1`, for which the Potency in experiment [7] is 0.126 µM (active).
For the molecule `C[C@@H](C1=C(CCN(C)C)Cc2ccccc21)c1ccccn1`, the Potency in experiment [8] is 0.501 µM (active); in [9], 2.51 µM (active).
On to `O=C(O)Cc1ccc(OCCNC[C@H](O)c2ccccc2)cc1`, for which the Potency result in [3] is “inactive”.
For the molecule `COC(=O)c1c(Cl)c(Cl)c(C(=O)OC)c(Cl)c1Cl`, the Potency result in experiment [3] is “inactive”. Further, the call in experiment [10] and in experiment [11] was inactive.
Consider `NC(N)=NCCCCN=C(N)N`, for which the outcome in [12], in [13], in experiment [10], in experiment [14], in [11] and in [16] was inactive. Also, in experiment [17], the result was inactive. In addition, the Potency in experiment [15] is 10 µM (active).
For `C[N+](C)(C)CCO`, the result in experiment [12], in [10], in experiment [14], in [11], in experiment [16] and in [17] was inactive. Besides, the Potency in [3] is 31.6 µM (active). For the same molecule, the Potency result in [15] was “inactive”.
As to `CCOC(=O)NNc1nncc2ccccc12`, in experiment [3], the Potency result is “inactive”. The call in experiment [10] and in experiment [11] was inactive.
`O=[N+]([O-])c1ccc(-c2nc(-c3ccc(F)cc3)c(-c3ccncc3)[nH]2)cc1`: the call in experiment [12], in experiment [16] and in [17] was inactive. The results for the Potency in experiment [3] and in experiment [19] were 0.158 µM (active) and 12.6 µM (active), respectively. In addition, the Potency result in [18] and in [20] was “inactive” in each case.
For the molecule `CCN(CC)CCOc1ccc(/C(=C(\Cl)c2ccccc2)c2ccccc2)cc1`, the Potency result in experiment [8] and in experiment [3] was “inactive” throughout. Further, in experiment [7], the Potency is 5.01 µM (active). For the same molecule, the call in experiment [10] and in experiment [11] was inactive.
Take `Cc1nn(-c2ccccc2)c(C)c1/C=N/N1CCN(Cc2ccccc2)CC1`: the Potency result in experiment [3] is “inactive”. In [18], the Potency was 10 µM (active).
In the case of `Brc1ccc([C@H]2CN3CCSC3=N2)cc1`, the molecule was called inactive in experiment [12], in [16] and in [17]. The Potency entry in experiment [18] is “inactive”. In addition, in experiment [20], the Potency is 12.6 µM (active).
For the molecule `COc1ccccc1N1CCN(CCN2C(=O)CC3(CCCC3)CC2=O)CC1`, the molecule was classed as inactive in [12], in experiment [16] and in experiment [17]. Besides, the Potency result in [18] was “inactive”.
For `CC(C)N(CCC(=O)c1ccc2ccccc2c1)Cc1ccccc1`, the molecule was classed as inactive in experiment [12], in experiment [16] and in [17]. In addition, the Potency entry in [18], in experiment [20] and in [15] was “inactive” throughout. In addition, the Potency is 2 µM (active) in [7] and 2.51 µM (active) in experiment [19].
For the molecule `Cc1ccc2c(Cl)cc(Cl)c(O)c2n1`, in [3], the Potency entry was “inactive”. The result in experiment [10] and in experiment [11] was inactive.
Regarding `CN(C(=O)C(Cl)Cl)c1ccc(OC(=O)c2ccco2)cc1`, the Potency entry in experiment [3] is “inactive”.
Take `CC(=O)OCC[N+](C)(C)C`: the Potency entry in [3] is “inactive”. In addition, the outcome in experiment [10] and in experiment [11] was inactive.
As for `CC(NCCC(c1ccccc1)c1ccccc1)c1ccccc1` (stereo not drawn), the call in [10] and in experiment [11] was inactive.
In the case of `CN(C)c1cc2c(Nc3ccc4c(cnn4Cc4ccccc4)c3)ncnc2cn1`, the molecule was called inactive in experiment [12], in [16] and in experiment [17]. Besides, the Potency in [3] is 5.01 µM (active); in [15], 11.2 µM (active). Besides, the Potency entry in [18] is “inactive”.
On to `Nc1ncnc2nc[nH]c12`, for which the Potency entry in experiment [3] was “inactive”. Moreover, the molecule was classed as inactive in [10] and in [11].
In the case of `C1N2CN3CN1CN(C2)C3`, the Potency entry in experiment [3] was “inactive”. Further, the result in experiment [10] and in experiment [11] was inactive.
`O=C(O)/C=C(\CC(=O)O)C(=O)O`: the Potency result in [3] was “inactive”. Moreover, the outcome in experiment [10] and in [11] was inactive.
`O=C1NC(c2cccc([N+](=O)[O-])c2)=CCN1c1ccccc1O`: the call in experiment [12], in experiment [14], in experiment [16] and in experiment [17] was inactive. For the same molecule, the Potency result in [8], in experiment [7], in experiment [20] and in [15] was “inactive” throughout. The Potency entry in experiment [9] was “inactive and 6.31 µM (active)”.
